Results reported in PubChem BioAssay AID1224852 (National Center for Advancing Translational Sciences (NCATS), 2016).
Inconclusive results are not listed. Values without a mark were called inactive. The call rests on the fitted dose curve; in most records, active means well fitted curve in the direction sought with a large enough effect (not every such curve was filed as active); inconclusive means small, poorly fitted or top-dose-only effect, or effect the other way, or another doubt; inactive means no such curve, though single readings can be large or run the other way.

assay: Cell viability assay for measurement of the protective activity of small molecules against cell death caused by Zika virus infection in human neural progenitor cells (hNPCs); settings: hNPC ZIKV-induced death protection, ATP luminescence, 72 h; series mostly up to 46.1 µM; protection, negative = more death: at the top concentration;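 further: 0% = ZIKV-infected cells without compound and 100% = uninfected cells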
Method in brief: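 Luminescent ATP content after 72 h ZIKV infection (2 FFU/cell) of hNPCs, compounds added 1 h before virus. Protection expressed as percent inhibition of the infection-induced drop in cell viability.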

| SMILES | protection, negative = more death |
| --- | --- |
| O=C(O)CCC(=O)c1ccc(-c2ccccc2)cc1 | 0.919% |
| Cc1c(C(=O)O)c(O)cc2c1C(=O)c1c(O)c([C@@H]3O[C@H](CO)[C@@H](O)[C@H](O)[C@H]3O)c(O)c(O)c1C2=O | -7.65% |
| Cc1cccc(/C=C/c2ccccc2)n1 | -15.4% |
| C[C@@H]1CCN(C(=O)CC#N)C[C@H]1N(C)c1ncnc2[nH]ccc12 | 8.69% |
| Cc1ccc2c(n1)Oc1ccc(C(C)C(=O)OCC(=O)N(C)C)cc1C2 (stereo unspecified) | -34.7% |
| N#CC1(c2ccc(NC(=O)c3cccnc3NCc3ccncc3)cc2)CCCC1 | -13.3% |
| CCOCCOC(=O)/C=C/c1ccc(OC)cc1 | -28.4% |
| COc1ccc(/C=C/C(=O)Nc2ccccc2C(=O)O)cc1OC | -34.7% |
| C=C1C(=O)[C@@]23C(CC[C@@H]1[C@H]2O)[C@@]12CO[C@]3(O)[C@@H](O)[C@@H]1C(C)(C)CC[C@@H]2O (stereo partly specified) | -75.9% |
| O=C1c2ccccc2-[n+]2ccc3c([nH]c4ccccc43)c21 | -85.7% |
| Nc1cc(C(F)(F)F)ccc1S | -79.8% |
| O=c1cc(-c2ccccc2)oc2cc(O)c(O)c(O)c12 | -62.6% |
| CCN(CC)c1ccc(C(=C2C=CC(=[N+](CC)CC)C=C2)c2cc(S(=O)(=O)O)ccc2S(=O)(=O)[O-])cc1 | -44.4% |
| CNC1[C@H](O)C(O[C@@H]2C(O)C(O[C@H]3O[C@H]([C@@H](C)NC)CC[C@H]3N)[C@@H](N)C[C@H]2N)OC[C@]1(C)O (stereo partly specified) | 4.9% |
| OCc1ccc(-c2ccc(-c3ccc(CO)s3)o2)s1 | -81.6% |
| O=C(/C=C/c1ccc(O)cc1)c1ccc(O)cc1O | -43.6% |
